According to PubChem BioAssay AID434955 (Southern Research Specialized Biocontainment Screening …, 2010):
Out of some 330,000 compounds screened, about 880 (0.27%) were called active. Roughly 1% stayed inconclusive and do not appear here. How the calls were made is not given here. A selection follows.

Assay: beta-lactam sensitization of Mtb H37Rv, H37Rv (AID 434955);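 further: growth measured after seven days incubation then overnight dye step; 0% = bacteria only wells and 100% = bacteria with antibiotic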
Conditions: M. tuberculosis H37Rv growth with meropenem, percent inhibition, at 25 µM
[1] = measured here: primary screen without meropenem

| Structure (SMILES) | inhibition (stronger effect = higher value) | inhibition [1] [%] |
| --- | --- | --- |
| CC(C)(C)C1CCc2c(sc3nc(SCC(N)=O)nc(N)c23)C1 (stereo not given) | 99.1% (inactive) | 99.3 |
| Brc1ccc(Nc2c3c(nc4ncnn24)CCC3)cc1 | -0.68% (inactive) | -2.17 |
| O=C(NCC(=O)N1CCN(c2ccccc2O)CC1)c1ccc2ccccc2c1 | 10.4% (inactive) | 3.65 |
| CCN(CCn1cccn1)C(=O)CC1C(=O)NCCN1Cc1cccc(OC)c1OC (stereo not given) | -2.12% (inactive) | 0.4 |
| CC(C)CCN1CCN(Cc2cn[nH]c2C2CCCCC2)CC1CCO (stereo not given) | -6.26% (inactive) | 2.27 |
| CC(=O)C[C@@H](O)CC(=O)[C@H]1OC(=O)CCCCCCc2ccccc21 | 1.26% (inactive) | -0.35 |
| C[C@H](CO)N1C[C@H](C)[C@@H](CN(C)S(=O)(=O)c2ccc(F)cc2)Oc2c(NC(=O)Nc3ccccc3)cccc2C1=O | 5.19% (inactive) | 4.04 |
| CC1=CC(=O)C=CC1(C)C(Cl)(Cl)Cl (stereo not given) | -0.23% (inactive) | 1.78 |
| CCC(C)NCC(=O)Nc1ccc([N+](=O)[O-])cc1C(=O)Nc1ccccc1F (stereo not given) | -6.32% (inactive) | 3.29 |
| CC1CC(C)CN(S(=O)(=O)c2cccc(C(=O)N3C(=O)c4cccc(N)c4C3=O)c2)C1 (stereo not given) | -7.74% (inactive) | -0.88 |
| Cc1c(C)c(C)c(S(=O)(=O)N2CCC3(CC2)OCCO3)c(C)c1C | -2.23% (inactive) | -3 |
| C[C@H]1CN([C@@H](C)CO)C(=O)Cc2cc(NS(C)(=O)=O)ccc2O[C@@H]1CN(C)CC1CC1 | -11.2% (inactive) | 2.75 |
| Cc1ccc2nc(-c3ccc(NC(=O)CN(C)S(=O)(=O)c4ccccc4)cc3)sc2c1 | 11.9% (inactive) | 3.33 |
| CCOC(=O)c1ccc(NC(=O)c2ccc(NC(=O)C3CCCO3)cc2)cc1 (stereo not given) | 79.3% (inactive) | 83.3 |
| CCn1c(/C=N/NC(=O)c2ccc(OC)cc2)nc2ccccc21 | 99.1% (inactive) | 99.4 |
| O=C(Nc1ccc(F)cc1F)N1CCCN(CCOc2ccccc2)CC1 | -1.99% (inactive) | -0.11 |
| CSc1sc(C(=O)NNC(=O)c2ccc(Cl)cc2)c2c1C=CCC2 | -5.38% (inactive) | 4.57 |
| Cc1oc2c(F)c(F)c(F)c(F)c2c1S(=O)(=O)Nc1cccc(C(F)(F)F)c1 | 5.72% (inactive) | 5.66 |
| Cc1ccc(NC(=O)c2nc[nH]c2C(=O)N2CCCCC2)c(C(=O)c2ccccc2)c1 | 9.07% (inactive) | 12.6 |
| O=C1NC(c2ccccc2)CCC1(Cl)Cl (stereo not given) | 0.94% (inactive) | 1.7 |

| Structure (SMILES) | inhibition (stronger effect = higher value) | inhibition [1] [%] |
| --- | --- | --- |
| COc1ccc(C)cc1NC(=O)C(OC(=O)c1cccc(S(=O)(=O)N(C)c2ccccc2)c1)c1ccccc1 (stereo not given) | -1.94% (inactive) | 9.6 |
| CCOc1ccc2ccccc2c1/C=N/NC(=O)c1c(C)cc(C)[nH]c1=O | -16.1% (inactive) | -1.48 |
| O=C(NCCCCCCCCCNC(=O)C(F)(F)F)C(F)(F)F | 3.21% (inactive) | 10.9 |
| O=C1CC2(CC(c3ccc(Cl)cc3)=NO2)C(=O)N1c1ccccc1 (stereo not given) | -4.42% (inactive) | -1.92 |
| CCCCC1(C(=O)OCC)NC(c2ccc(O)cc2)C2C(=O)N(c3ccccc3)C(=O)C21 (stereo not given) | -5.62% (inactive) | -0.56 |
| O=C(CCCNS(=O)(=O)c1cccc2nsnc12)NCCN1CCN(c2ccccc2F)CC1 | -11.3% (inactive) | -10.3 |
| CCOc1ccc(NC(=S)NC(=O)/C=C/c2ccc(OC)cc2)c([N+](=O)[O-])c1 | -1.27% (inactive) | 1.54 |
| CSc1ccccc1NC(=O)c1ccc2c(c1)CCN2S(C)(=O)=O | -1.11% (inactive) | -0.34 |
| CCOC(=O)c1c(S(=O)(=O)Nc2ccc(CN3CCC(C)CC3)cc2)c(C)n(C)c1C | -2.23% (inactive) | 3.26 |
| Cc1ccc(S(=O)(=O)N2CCC(C(=O)OCC(=O)N(C)c3ccccc3)CC2)cc1C | -8.73% (inactive) | -4.4 |
| CC(=O)NC1(c2ccc(F)cc2)CCN(C(=O)c2c(F)cccc2F)CC1 | 8.64% (inactive) | 0.61 |
| O=C(NCC1CCCO1)C(C(=O)c1ccccc1)n1cc(Cl)ccc1=O (stereo not given) | 6.75% (inactive) | -1.73 |
| O=C(NCc1ccc(F)cc1)C1CCN(C(=O)Nc2ccc(F)cc2)CC1 | -23.9% (inactive) | -6 |
| CC(Nc1nc(C(F)(F)F)nc2ccccc12)c1cccs1 (stereo not given) | 4.44% (inactive) | 8.98 |
| CCOC(=O)C1=C(CCc2ccccc2)NC(=O)NC1c1ccc2ccccc2c1 (stereo not given) | 30% (inactive) | 52.5 |
| COc1ccccc1NC(=O)COC(=O)CNC(=O)C1CCCCC1 | -1.14% (inactive) | -2.95 |
| CN(C)Cc1ccccc1C1(O)c2ccccc2CSc2ccccc21 (stereo not given) | -0.96% (inactive) | 2.09 |
| CCN(CC)CCn1c(=S)[nH]c2ncccc2c1=O | -13.3% (inactive) | -17.8 |
| CC(=O)Nc1ccc(N2C(=O)CC(Sc3nccc(C)n3)C2=O)cc1 (stereo not given) | -4.91% (inactive) | -1.37 |
| CCOc1ccc(CNC(=O)CCC(=O)N2CCSc3ccccc32)cc1 | -9.71% (inactive) | -7.82 |
